Test results as given in PubChem BioAssay (NCI).
Compounds without any hit were thinned out: in the full panel of roughly 79,000, 15% have a hit. Rule as the data show it: active = growth inhibition above about 70%; inactive = the rest. Where a SMILES comes first, the peptide text is derived from it. The star is where a group is joined. ONp = O=[N+]([O-])c1ccc(O*)cc1; Tos = Cc1ccc(S(=O)(=O)*)cc1

Legend:
[1] = NCI Yeast Anticancer Drug Screen. Data for the rad50 strain (AID 155);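 also: 0% = growth of vehicle-only cultures of the same strain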; settings: S. cerevisiae rad50 strain growth inhibition; at 50.0 µM; hits give high values
Procedure, shortened: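 Growth of the mutant yeast was measured after compound exposure and referenced to vehicle-treated cultures.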

[2] = NCI Yeast Anticancer Drug Screen. Data for the mec2-1 strain (AID 157); settings: S. cerevisiae mec2-1 strain, at 50.0 µM, hits give high values
Procedure, shortened: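 Using mec2-1 yeast: add compound, measure growth, express inhibition versus vehicle-treated cultures.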

[3] = NCI Yeast Anticancer Drug Screen. Data for the sgs1 mgt1 strain (AID 161);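 also: 0% = growth of cultures given vehicle only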; settings: S. cerevisiae sgs1 mgt1 strain, at 50.0 µM, hits give high values
Procedure, shortened: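 Growth of a repair-deficient yeast mutant was monitored after compound treatment and expressed as inhibition relative to vehicle-treated cultures.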

[4] = NCI Yeast Anticancer Drug Screen. Data for the cln2 rad14 strain (AID 165);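 also: 0% = growth equal to vehicle treated cultures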; settings: S. cerevisiae cln2 rad14 strain, at 50.0 µM, hits give high values
Procedure, shortened: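 Yeast strain cln2 rad14, bearing defects in cell cycle control and DNA repair, serves as the test system; values reflect growth inhibition compared with vehicle.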

[5] = NCI Yeast Anticancer Drug Screen. Data for the bub3 strain (AID 167); settings: S. cerevisiae bub3 mutant strain, at 50.0 µM, hits give high values
Procedure, shortened: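 Whole-cell yeast assay. The mutant strain was incubated with compounds, and growth inhibition was determined by comparison with vehicle-treated cells.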

[6] = NCI Yeast Anticancer Drug Screen. Data for the mlh1 rad18 strain (AID 175); settings: S. cerevisiae mlh1 rad18 strain growth inhibition; at 50.0 µM; hits give high values
Procedure, shortened: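 Steps: expose repair-defective yeast to compound; measure growth; express inhibition against vehicle-treated controls.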

Measured: growth inhibition

O=c1cc(-c2ccc(Cl)cc2)oc(-c2ccc(Cl)cc2)c1
inactive: [1] 5.5% | [2] -7.65% | [3] 4.05% | [4] -35.9% | [5] 0.7% | [6] 2.8%

CCC(=O)Oc1ccc(CCC(C)=O)cc1OC
inactive: [1] 4.15% | [2] -7.55% | [3] -16.8% | [4] -26.6% | [5] -2.3% | [6] 25.8%

CC1OC(OC(=O)c2ccc([N+](=O)[O-])cc2)CC(OC(=O)c2ccc([N+](=O)[O-])cc2)C1OC(=O)c1ccc([N+](=O)[O-])cc1 (stereo not drawn)
inactive: [1] 18.4% | [2] 5.45% | [3] -10.2% | [4] 24.7% | [5] 1.6% | [6] -24.8%

NC(CCCCCCCCCCP(=O)(O)O)C(=O)O (stereo not drawn)
inactive: [1] -39.6% | [2] -41.5% | [3] -76.4% | [4] -12.1% | [5] -19.6% | [6] -18.6%

CC(O)(COS(=O)(=O)c1ccccc1)c1ccccc1 (stereo not drawn)
inactive: [1] -8.1% | [2] 0.7% | [3] -8.7% | [4] -14% | [5] 26.7% | [6] -8.4%

O=c1cn[nH]c2c(Br)cc(Br)cc12
inactive: [1] 12% | [2] -0.3% | [3] -1.6% | [4] 2.65% | [5] -9.9% | [6] 16.4%

CCCCCCCC[C@]1(O)C[C@H]2[C@@H]3CCc4cc(OC)ccc4[C@H]3CC[C@]2(C)[C@H]1O
inactive: [1] -3.45% | [2] -10.7% | [3] -1.15% | [4] 7.1% | [5] -11.2% | [6] 0.5%

Cc1ccc(S(=O)(=O)NCC(=O)NCC(=O)Oc2ccc([N+](=O)[O-])cc2)cc1 (Tos-Gly-Gly-ONp)
inactive: [1] 52.7% | [2] 13% | [3] 42.2% | [4] 18.8% | [5] 2% | [6] 16%

S=C1NNC(=S)NN1
inactive: [1] 43.7% | [2] 29.8% | [3] 39.9% | [4] 37.9% | [5] 49.9% | [6] 62.7%

CC1(C)CC(=O)C(C(c2ccc3c(c2)CCC3)C2C(=O)CC(C)(C)CC2=O)C(=O)C1
inactive: [1] -18.1% | [2] -27.9% | [3] -31.1% | [4] 23.9% | [5] -26.3% | [6] -21.4%

C[N+](C)=c1ccc2nc3ccc(N)cc3sc-2c1
inactive: [1] -84.8% | [2] -59.5% | [3] -43.6% | [4] -66.7% | [5] -79.8% | [6] -76.8%

O=C1CCCCCCCC(=O)Nc2ccc3nc4ccccc4c(c3c2)SCCCCCCCCCCCCSc2c3ccccc3nc3ccc(cc23)N1
inactive: [1] -9.85% | [2] -6.5% | [3] -20.9% | [4] -9.15% | [5] -3.2% | [6] -10.3%

CC(=O)OCC1OC(n2cnc([N+](=O)[O-])c2Br)C(OC(C)=O)C1OC(C)=O (stereo not drawn)
inactive: [1] 15.1% | [2] 15.4% | [3] 18.8% | [4] 25.5% | [5] 6.05% | [6] 21.8%

C=C(Br)C[N+](CC)(CC)CC
inactive: [1] -14.3% | [2] -3.3% | [3] -9.4% | [4] 15.8% | [5] -8.85% | [6] -9.25%

O=S(=O)(O)C1CC2C(c3ccccc31)N1ON2O1 (stereo not drawn)
inactive: [1] 54.8% | [2] -2.05% | [3] 10.3% | [4] 3.75% | [5] -14.7% | [6] -0.95%

O=c1nc2n(cc1F)C1OC(CCl)C(O)C1O2 (stereo not drawn)
inactive: [1] 8.55% | [2] -8% | [3] 15.7% | [4] 1.05% | [5] 6.9% | [6] 2.2%

CC(=NCCN=C(C)c1ccc(Br)cc1)c1ccc(Br)cc1
inactive: [1] 16.9% | [2] -6.95% | [3] -21.8% | [4] -2% | [5] 2.4% | [6] 1.1%

CCC(CC)C(O)CCCN(C)C (stereo not drawn)
inactive: [1] 33.6% | [2] 21.8% | [3] 31.2% | [4] 12.8% | [5] 1.65% | [6] 24.1%

COC(=O)/C=C(/C(=O)OC)c1c(C)c(C)c2c(C)cc(C)cc(C)c1-2
inactive: [1] 20.7% | [2] 14.4% | [3] 3.8% | [4] 17.4% | [5] 34.9% | [6] 22.2%

O=S(=O)(CS(=O)(=O)Nc1ccccc1)Nc1ccccc1
inactive: [1] 21.1% | [2] 26.9% | [3] 21.7% | [4] -4.45% | [5] 11.3% | [6] 21.3%

COC(C)C(NC=O)C(=O)O (stereo not drawn)
inactive: [1] 18.8% | [2] 10.9% | [3] 7.45% | [4] 8.65% | [5] 9.95% | [6] 1.9%

O=c1c([OH2+])c(-c2ccc(O)cc2[O-])oc2cc(O)cc([O-])c12.O=c1c([OH2+])c(-c2ccc(O)cc2[O-])oc2cc(O)cc([O-])c12.[Ti+4]
inactive: [1] -43.4% | [2] 27.2% | [3] 7.95% | [4] 8.2% | [5] 2.55% | [6] 10.2%

Nc1ncnc2c1ncn2CCCCC(=O)O
inactive: [1] -17.1% | [2] -12.2% | [3] -23.6% | [4] -2.1% | [5] -53% | [6] -15.3%

CC(=O)/C=C(\c1ccccc1)c1c(O)c2ccccc2oc1=O
inactive: [1] -2% | [2] 9.15% | [3] 4.45% | [4] 7.2% | [5] 3.85% | [6] 6.15%

COc1ccc2c(c1)CCCN1CCc3cc(OC)c(OC)cc3C21 (stereo not drawn)
inactive: [1] 21.1% | [2] 60.8% | [3] -21.3% | [4] -8.85% | [5] 4.5% | [6] -17.7%

N=C(N)SC1CC2CC1C1C=CCC21 (stereo not drawn)
inactive: [1] 6.65% | [2] -6.6% | [3] 16.4% | [4] -19.1% | [5] 9.05% | [6] 16.2%

CN(C)C12CCC(c3ccccc31)c1ccccc12
inactive: [1] 29.8% | [2] 20.8% | [3] 27.4% | [4] 8.6% | [5] 36.5% | [6] 4.25%

NCS(=O)(=O)O
inactive: [1] -12.8% | [2] -23.1% | [3] -18.9% | [4] 9.5% | [5] -24.2% | [6] -26.1%

CC(NC(=O)CN)C(=O)O (stereo not drawn)
inactive: [1] -43.4% | [2] -8.55% | [3] -8.45% | [4] -22.6% | [5] 5.15% | [6] 4.4%

COc1ccc(C2=C(OC(=O)N(C)C)c3cccn3-c3cc(Cl)ccc3S2)cc1
inactive: [1] -7.3% | [2] 2% | [3] 1.7% | [4] -1.85% | [5] -0.1% | [6] -5.95%

CN(C)CC1CCC(=C2CCCC2)C1=O (stereo not drawn)
inactive: [1] -8.9% | [2] -10.7% | [3] 11.8% | [4] 6.2% | [5] 3.6% | [6] 20.6%

CCCCCCCCCC(C(=O)OCC)(C(=O)OCC)C1CCCC1
inactive: [1] -26.9% | [2] -4.6% | [3] -12.1% | [4] 5.75% | [5] -7.8% | [6] -30.1%

COC(=O)C(N)C(C)C (stereo not drawn)
inactive: [1] 13.8% | [2] 9.15% | [3] -10.3% | [4] -6.9% | [5] 4.55% | [6] 0.35%

CC1(C)N(/N=C/c2ccccc2)C(c2ccccc2)C(c2ccccc2)N1/N=C/c1ccccc1 (stereo not drawn)
inactive: [1] -8.95% | [2] -6.45% | [3] 6.25% | [4] -11.3% | [5] 2.65% | [6] 9.75%

C=C(C)C(=O)Nc1ccc(-n2[nH]c(C)c(N=Nc3ccc(N(C)C)cc3)c2=O)cc1
inactive: [1] 6.95% | [2] -5.5% | [3] -14.6% | [4] -36% | [5] -2.55% | [6] 1.85%

O=C1CSC(c2cccs2)N1CCN1C(=O)CSC1c1cccs1 (stereo not drawn)
inactive: [1] 4.65% | [2] -2.1% | [3] -6.2% | [4] -6.75% | [5] 1.1% | [6] -0.25%

Cc1ccccc1N=CC(C=O)[N+](=O)[O-] (stereo not drawn)
inactive: [1] -1.65% | [2] -9.8% | [3] 0.95% | [4] 4.1% | [5] -4.7% | [6] -5.65%

CC(=O)OC(C)C(C)Br (stereo not drawn)
inactive: [1] 9.75% | [2] 4.4% | [3] -9.35% | [4] -25.1% | [5] -13% | [6] 4.9%
